The antibiotic and cytotoxicity screens of Wong et al. (2023)
Out of some 39,000 compounds screened, about 500 (1.3%) were called active. This excerpt belongs to a sample that is enriched for actives.

Test system: S. aureus RN4220
Assay: growth inhibition call (relative growth <= 0.2)
Conditions: 50 µM

Structure (SMILES)	growth inhibition call
CC(C)(C)C(=O)C[n+]1ccc(C(N)=O)cc1	inactive
C[C@H]1CN([C@@H](C)CO)C(=O)c2cccc(NC(=O)Nc3ccc(C(F)(F)F)cc3)c2O[C@@H]1CN(C)C(=O)Nc1ccccc1	active
C[C@@H]1CN([C@@H](C)CO)C(=O)c2cc(NC(=O)Cn3cnnn3)ccc2O[C@H]1CN(C)CC1CCCCC1	inactive
Cc1ccc(S(=O)(=O)N(C)C[C@H]2OCCCC[C@H](C)Oc3ccc(NS(=O)(=O)c4ccc(Cl)cc4)cc3C(=O)N([C@H](C)CO)C[C@@H]2C)cc1	inactive
CCCCCC=CCCC(=O)NC1C(Oc2c3cc4cc2Oc2ccc(cc2Cl)C(OC2OC(CO)C(O)C(O)C2NC(C)=O)C2NC(=O)C(NC(=O)C4NC(=O)C4NC(=O)C(Cc5ccc(c(Cl)c5)O3)NC(=O)C(N)c3ccc(O)c(c3)Oc3cc(O)cc4c3)c3ccc(O)c(c3)-c3c(OC4OC(CO)C(O)C(O)C4O)cc(O)cc3C(C(=O)O)NC2=O)OC(CO)C(O)C1O (configuration not stated) [TEICOPLANIN [A(2-1) shown]]	active
O=C(C[C@@H]1C=C[C@@H](NC(=O)CN2CCOCC2)[C@@H](CO)O1)NCCc1ccncc1	inactive
CC1CN(c2c(F)c(F)c3c(=O)c(C(=O)O)cn(C4CC4)c3c2F)CC(C)N1 (configuration not stated)	active
O=C(C[C@H]1CC[C@@H]2[C@H](COC[C@H](O)CN2C(=O)Nc2ccc(C(F)(F)F)cc2)O1)NCCc1ccncc1	active
CC[C@@H](C)CCCC(=O)N[C@@H](CCN)C(=O)N[C@H](C(=O)N[C@@H](CCN)C(=O)N[C@H]1CCNC(=O)[C@H]([C@@H](C)O)NC(=O)[C@H](CCN)NC(=O)[C@H](CCN)NC(=O)[C@H](CC(C)C)NC(=O)[C@@H](CC(C)C)NC(=O)[C@H](CCN)NC1=O)[C@@H](C)O	inactive
O=C(CN1CCOCC1)N[C@H]1CC[C@@H](CCNC(=O)C2CCCCC2)O[C@H]1CO	inactive
CO[C@@H]1CN(C)C(=O)c2cc(NC(=O)Nc3ccc(Cl)cc3)ccc2OC[C@@H](C)N(C(=O)Nc2c(C)noc2C)C[C@@H]1C	inactive
C[C@@H]1CN([C@H](C)CO)S(=O)(=O)c2ccc(C#CC(C)(C)O)cc2O[C@H]1CN(C)Cc1ccccc1	inactive
C[C@H](CO)N1C[C@H](C)[C@H](CN(C)C(=O)CCC(F)(F)F)OCCCC[C@H](C)Oc2ccc(NC(=O)C3CCCCC3)cc2C1=O	inactive
COc1ccc(NC(=O)Nc2cccc3c2O[C@H](CN(C)S(C)(=O)=O)[C@H](C)CN([C@@H](C)CO)C3=O)cc1	inactive
C[C@@H]1CN([C@H](C)CO)S(=O)(=O)c2ccc(C#CCN(C)C)cc2O[C@@H]1CN(C)Cc1ccccn1	inactive
COc1ccc(S(=O)(=O)Nc2ccc3c(c2)C(=O)N([C@H](C)CO)C[C@H](C)[C@@H](CN(C)Cc2ccc(C(=O)O)cc2)OCCCC[C@@H](C)O3)cc1	inactive
C[C@H](CO)N1C[C@H](C)[C@@H](CN(C)Cc2ccc(C(F)(F)F)cc2)Oc2ccc(NC(=O)C3CCCCC3)cc2C1=O	inactive
COCCOC(=O)N1C(=O)[C@@]2(c3cc(C#Cc4ccc(OC)cc4)ccc31)[C@H](C(=O)N1CCc3cc(OC)c(OC)cc3C1)[C@H]1C(=O)O[C@H](c3ccccc3)[C@H](c3ccccc3)N1[C@@H]2c1ccc(O)cc1	inactive
COc1cccc2c1C(=O)c1c(O)c3c(c(O)c1C2=O)C[C@@](O)(C(C)=O)C[C@@H]3O[C@H]1C[C@H](N)[C@H](O)[C@H](C)O1	active

Structure (SMILES)	growth inhibition call
C[C@@H]1CN([C@H](C)CO)C(=O)CCCn2nncc2CO[C@@H]1CN(C)C(=O)Nc1cccc(C(F)(F)F)c1	active
CCOC(=O)c1cc2c(c(-c3cccc(Br)c3)n1)[C@@H](CCO[Si](C)(C)C(C)(C)C)N(S(=O)(=O)C(C)(C)C)C2	inactive
C[C@H](CO)N1C[C@H](C)[C@@H](CN(C)Cc2ccccc2C(F)(F)F)OCc2ccccc2-c2ccccc2C1=O	active
O=C(C[C@H]1C[C@@H]2c3cc(NS(=O)(=O)c4ccc(F)cc4)ccc3O[C@@H]2[C@H](CO)O1)NCc1cccc(F)c1	inactive
O=C(C[C@@H]1CC[C@H]2NC[C@@H](O)COC[C@@H]2O1)NCCN1CCCC1	inactive
O=C(C[C@H]1CC[C@H]2[C@@H](COC[C@@H](O)CN2C(=O)Nc2ccc(C(F)(F)F)cc2)O1)NCCc1ccncc1	active
CC[C@H]1OC(=O)[C@H](C)[C@@H](O[C@H]2C[C@@](C)(OC)[C@@H](O)[C@H](C)O2)[C@@H](C)[C@@H](O[C@H]2O[C@H](C)C[C@H](N(C)C)[C@H]2O)[C@](C)(O)C[C@@H](C)C(=O)[C@H](C)[C@@H](O)[C@]1(C)O	active
CC(C)C[C@@H](N)C(=O)N[C@H]1C(=O)N[C@@H](CC(N)=O)C(=O)N[C@H]2C(=O)N[C@H]3C(=O)N[C@H](C(=O)N[C@H](C(=O)O)c4cc(O)cc(O)c4-c4cc3ccc4O)[C@H](O)c3ccc(c(Cl)c3)Oc3cc2cc(c3O[C@@H]2O[C@H](CO)[C@@H](O)[C@H](O)[C@H]2O[C@H]2C[C@](C)(N)[C@H](O)[C@H](C)O2)Oc2ccc(cc2Cl)[C@H]1O	active
O=C(C[C@@H]1CC[C@H]2[C@@H](COC[C@H](O)CN2C(=O)Nc2ccc(Cl)c(Cl)c2)O1)NCc1ccncc1	active
CCCNC(=O)N(C)C[C@H]1Oc2cc(-c3ccccc3F)ccc2S(=O)(=O)N([C@@H](C)CO)C[C@H]1C	inactive
C[N+](C)(C)CCCCNC(=O)[C@H]1C[C@H]2C(=O)N[C@@H](CCCC[N+](C)(C)C)C(=O)N2[C@H]1c1ccc(O)cc1	inactive
COc1cccc(OC)c1C(=O)NN	inactive
NCCC(O)C(=O)NC1CC(N)C(OC2OC(CN)C(O)C(O)C2O)C(O)C1OC1OC(CO)C(O)C(N)C1O.O (configuration not stated)	inactive
C[C@@H]1CN([C@H](C)CO)C(=O)c2cc(NC(=O)NC3CCCCC3)ccc2O[C@@H](C)CCCCO[C@@H]1CN(C)S(=O)(=O)c1cccs1	inactive
O=C(CN1C(=O)c2cccc3cccc(c23)C1=O)N1CCN(CCN2C(=O)[C@@H]3[C@@H](C2=O)[C@@H]2C=C[C@@H]3C2)CC1	inactive
Cn1c(=O)c2c(nc(SCSc3nc4c(c(=O)n(C)c(=O)n4C)n3C)n2C)n(C)c1=O	inactive
CN[C@H]1[C@@H](O[C@H]2[C@@H](O[C@H]3[C@@H](O)[C@@H](O)[C@@H](NC(=N)N)[C@@H](O)[C@@H]3NC(=N)N)O[C@@H](C)[C@@]2(O)C=O)O[C@@H](CO)[C@@H](O)[C@@H]1O.CN[C@H]1[C@@H](O[C@H]2[C@@H](O[C@H]3[C@@H](O)[C@@H](O)[C@@H](NC(=N)N)[C@@H](O)[C@@H]3NC(=N)N)O[C@@H](C)[C@@]2(O)C=O)O[C@@H](CO)[C@@H](O)[C@@H]1O.O=S(=O)(O)O.O=S(=O)(O)O.O=S(=O)(O)O	inactive
CC(C)C1=CC2=CCC3C(C)(C(=O)O)CCCC3(C)C2CC1 (configuration not stated)	active
